# Screening data from PubChem.
# NPC1 prom act = qHTS Assay for NPC1 Promoter Activators | Huh7 NPC1 promoter luciferase reporter, 24 h | Potency, µM (top dose mostly 9.22 µM), inactives show at the top dose activation, most hits filed as activators | 320,000 tested, 2.4% active | AID 485313, 2010; note: % of control where 0% means no effect; nearly all actives have a fitted effect of over 60% in size
#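 Stable NPC1-promoter luciferase Huh7 line; cpd (DMSO) 24 h, 37 °C, 5% CO2; Amplite luciferase reagent 10 min RT; luminescence readout. qHTS format.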
# ELG1 genotoxic = qHTS screen for small molecules that induce genotoxicity in human embryonic kidney (HEK293T) cells expressing luciferase-tagged ELG1 | 330,000 tested, 1.3% active | Potency, µM (highest dose often 46 µM), inactives show top-dose activity change, positive = activation, usual class: activators | HEK293T ELG1-luciferase reporter, luminescence, 16 h; note: % of control where 0% means no effect; nearly all actives have a fitted effect of over 60% in size
#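 DMSO vehicle served as control against compound-treated ELG1-luciferase HEK293T cells; exposure lasted 16 hr at 37 °C and 5% CO2, followed by ONE-Glo luminescence detection after 30 min.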
# Rab9 promoter act = qHTS Assay for Rab9 Promoter Activators | 320,000 tested, 2.8% active | Huh7 Rab9 promoter-luciferase reporter, luminescence, 24 h | Potency, µM (top dose mostly 9.22 µM), for the others: top-dose activation, negative = inhibition, hits mostly activators; note: % of control where 0% means no effect; nearly all actives have a fitted effect of over 60% in size
#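 Steps: seed 1500 Huh7 Rab9-luc cells per well, rest 2 h at 37 °C; add compound in DMSO; incubate 24 h; add luciferase reagent, 10 min ambient; read luminescence.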
# ELG1 DNA repair = qHTS screen for small molecules that inhibit ELG1-dependent DNA repair in human embryonic kidney (HEK293T) cells expressing luciferase-tagged ELG1; 330,000 tested, 2.3% active; HEK293T ELG1-luciferase reporter, luminescence, 16 h; DNA damage induced by 5-fluorouridine; Potency, µM (series often up to 46.1 µM), for the others: top-dose activity change, negative = inhibition, most hits filed as inhibitors; note: % is set by controls: 0 for no effect and ±100 for the full control effect; nearly all actives have a fitted effect of over 55% in size
#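 In this reporter screen, reduction of luminescence relative to DMSO vehicle indicated activity. Compounds and 5-fluorouridine were added together to 2,000 cells per well, incubated for 16 hr at 37 °C, then developed with ONE-Glo.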
# FLuc counter = qHTS profiling assay for firefly luciferase inhibitor/activator using purifed enzyme and Km concentrations of substrates (counterscreen for miR-21 project). Luciferin 4-monooxygenase (Photinus pyralis), P08659. purified FLuc, Km substrates, luminescence inhibition. Potency, µM (doses to about 57.5 µM), inactives show at the top dose activity change, negative = inhibition, actives largely listed as inhibitors. 360,000 tested, 6.9% active;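 note: plate controls were vehicle for no effect and reference inhibitor for full effect; nearly all actives have a fitted effect of over 55% in size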
# Target sequence (P08659 whole entry, looked up): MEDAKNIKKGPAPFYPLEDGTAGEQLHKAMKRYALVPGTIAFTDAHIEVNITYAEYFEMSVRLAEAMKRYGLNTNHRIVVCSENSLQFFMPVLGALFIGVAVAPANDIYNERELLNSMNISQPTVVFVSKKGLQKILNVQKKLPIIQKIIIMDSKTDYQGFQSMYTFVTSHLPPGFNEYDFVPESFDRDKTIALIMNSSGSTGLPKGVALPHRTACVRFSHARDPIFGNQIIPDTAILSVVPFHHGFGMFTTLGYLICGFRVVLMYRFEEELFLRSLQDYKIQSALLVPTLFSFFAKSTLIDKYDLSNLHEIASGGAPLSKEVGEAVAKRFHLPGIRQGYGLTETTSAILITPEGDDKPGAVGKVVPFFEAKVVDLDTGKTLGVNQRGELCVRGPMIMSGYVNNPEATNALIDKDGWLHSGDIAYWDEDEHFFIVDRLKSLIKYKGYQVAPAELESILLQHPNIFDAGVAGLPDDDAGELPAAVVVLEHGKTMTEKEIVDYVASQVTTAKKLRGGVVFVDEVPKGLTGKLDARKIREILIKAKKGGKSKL
#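 Purified P. pyralis luciferase (10nM final) with 10uM D-luciferin and 10uM ATP (Km levels) in 50mM Tris acetate pH 7.5, 10mM Mg acetate, 0.01% Tween-20, 0.05% BSA; qHTS 6-point titration, ~60 µM downward; luminescence read.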
# SMN2 splice enh = qHTS Assay for Enhancers of SMN2 Splice Variant Expression; HEK293 SMN2-luciferase splicing reporter, luminescence, 30-36 h; 210,000 tested, 2.8% active; Potency, µM (titrated, usually from 46.1 µM), for the others: at the highest dose activity change, positive = activation, most hits filed as activators; note: % of control where 0% means no effect; nearly all actives have a fitted effect of over 55% in size
#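 HEK293 cells carry an SMN2 minigene-luciferase reporter in which exon 7 inclusion puts luciferase in frame. Cells were seeded at 2000 cells/well, attached for 10-12 hours, then exposed to compounds for 30-36 hours at 37C before ONE-Glo luminescence.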
# The depositor's hits bear a star; ? = inconclusive; . = no result shown; [ ] = remark or other dose. In the library only some 9.3% were active in any assay of this set; here they are far more common. Calls come from the whole dose curve; as a rule, active = well fitted curve in the direction sought with a large enough effect; inconclusive = small, poorly fitted or top-dose-only effect, or another doubt; inactive = no such curve, though single readings can be large; an effect the other way counts as inactive or inconclusive. Potency is the fitted concentration of half-maximal effect.
SMILES,NPC1 prom act,ELG1 genotoxic,Rab9 promoter act,ELG1 DNA repair,FLuc counter,SMN2 splice enh
Cc1ccc2[nH]c3c(=O)n(CCC4=CCCCC4)cnc3c2c1,24%,5%,17%,17%,-1%,-3%
O=C(CSc1nnc(NC(=O)Cc2ccccc2)s1)NCC1CCCO1 (stereo unspecified),-2%,-2%,-9%,5%,-5%,-12%
CC1CCN(C(=O)COC(=O)c2cc(Cl)cc(Cl)c2N)CC1,5%,8%,5%,?,?,-21%
O=C1NC(=S)N/C1=C/c1cccnc1,11%,-9%,0%,?,-2%,.
N/C(=N\OC(=O)COc1ccc2ccccc2c1)c1ccncc1,-4%,-3%,2%,6%,?,.
Cc1ccccc1CCNC(=O)c1cc2ccccn2n1,.,.,.,.,11µM*,.
CC(=O)CSc1nc2ccccc2o1,5%,?,19%,?,-16%,3%
COC(CNC(=O)c1coc2nc3ccccc3nc12)OC,2%,1%,0%,0%,11µM*,.
COc1ccc(NC(=O)CN(C)C(=O)c2cc(-c3ccc(OC)cc3)nc3ccccc23)cc1,10%,-27%,13%,?,8.5µM*,.
CC(=O)c1c(C)nc(-c2ccc(Cl)cc2)nc1N=CN(C)C,4µM*,9.2µM*,2.8µM*,?,?,11µM*
NC(=O)c1ccccc1N/C=C/C(=O)c1ccc(Cl)cc1Cl,0.79µM*,?,0.5µM*,?,0.19µM*,1µM*
CCC(Sc1nc(-c2ccc(F)cc2)nc2c1Cc1c(CO)cnc(C)c1O2)C(=O)Nc1ccc(F)cc1 (stereo unspecified),.,.,.,.,3%,.
CC(=O)Nc1cccc(NC(=O)c2ccc(Br)cc2)c1,19%,5%,?,?,24µM*,17%
CCOC(=O)c1sc(=NC(=O)c2ccccc2Br)n(C)c1C,?,?,?,?,2.1µM*,.
O=C(NCCN1CCOCC1)c1ccc(Cl)c([N+](=O)[O-])c1,-2%,0%,8%,-8%,1%,.
C=CCNC(=S)N1CCN(c2ccc([N+](=O)[O-])cc2)CC1,-3%,-6%,1%,-22%,1%,.
CC(=O)c1c(OC(=O)c2ccc(C)cc2)c2ccccc2n1C,1%,-40%,6%,?,5%,29%
Nn1cnnc1SCC(=O)Nc1ccc(C2CCCCC2)cc1,3.5µM*,?,?,?,5.4µM*,?
CCOC(=O)C1CCN(C(=O)c2ccc3c(c2)NC(=O)/C(=C\c2ccc(C)cc2)S3)CC1,-5%,0%,1%,7%,24µM*,.
CNc1cc([N+](=O)[O-])ccc1OCc1ccccc1,16%,9%,16%,28%,19µM*,.
COc1ccc(C(=O)N/N=C/c2ccc(OC(=O)c3cccs3)cc2)cc1,5%,10%,-4%,?,0%,19%
Cc1cc(C)c(NC(=O)CSc2nc(COc3ccccc3)nc3ccccc23)c(C)c1,-3%,1%,3%,?,-2%,-4%
CC(CC(=O)Nc1nccs1)c1ccccc1 (stereo unspecified),2%,0%,-1%,?,6%,.
O=C(O)CCSc1nnc(-c2ccc(Cl)cc2Cl)o1,.,.,.,.,0.85µM*,-30%
Nc1ccc2nn(-c3ccc(F)cc3)nc2c1,0.89µM*,3.3µM*,1.4µM*,?,4.3µM*,.
SMILES,NPC1 prom act,ELG1 genotoxic,Rab9 promoter act,ELG1 DNA repair,FLuc counter,SMN2 splice enh
CC(C)CC(=O)N1CCC(O)(CS(=O)(=O)c2ccc(Cl)c(Cl)c2)CC1,-10%,-3%,-2%,-15%,0%,14%
COc1ccccc1OCC(=O)Nc1sc2c(c1C(N)=O)CCC2,.,8%,.,?,.,.
CC(=O)c1cccc(NC(=S)NC(=O)c2cccc(C)c2)c1,?,?,3.2µM*,?,4.3µM*,16µM*
CCNc1nc(-c2ccc(Cl)cc2)cs1,3.5µM*,?,2.2µM*,?,3.4µM*,27%
CCCCNC(=O)c1ccc(-c2nc(CS(=O)(=O)c3ccc(C)cc3)c(C)o2)cc1,.,.,.,.,-3%,.
CCOc1ccccc1NC(=O)c1ccc2c(Cl)c3c(nc2c1)CCCC3,.,.,.,.,2.7µM*,-2%
O=C(O)CCC(=O)Nc1ccc(-n2ccc(C(F)(F)F)n2)cc1,-1%,15%,-1%,?,-4%,.
O=C(CSc1ccc(Cl)cc1)N1CCN(c2ccc(Cl)cc2[N+](=O)[O-])CC1,2%,-4%,-5%,-26%,3%,-38%
CN1CCN(S(=O)(=O)c2ccc3c4c(cccc24)C(=O)N3)CC1,2%,13%,-4%,9%,8%,5%
CCOc1cc(/C=N/Nc2ncnc(Cl)c2N)ccc1O,16%,?,22%,?,11µM*,23%
O=C1C2C3c4ccccc4C(c4ccccc43)[C@@H]2C(=O)N1c1cccnc1 (stereo partly specified),-4%,?,-6%,?,0%,-25%
COc1ccc(C(=O)/C=C/Nc2ccccn2)c(OC)c1,0.56µM*,1.8µM*,0.89µM*,?,3.4µM*,.
Cc1cccc(NS(=O)(=O)c2cc(C(=O)OC(C)C(=O)NCc3ccc4c(c3)OCO4)ccc2C)c1 (stereo unspecified),0%,-5%,-3%,23µM*,-6%,-24%
Cc1cc(C)cc(NC(=S)/C(=C(\[O-])c2ccc(Cl)cc2Cl)[n+]2ccccc2)c1,-2%,-8%,-3%,-14%,1%,-24%
CN1CCCC1CCNc1ccc2oc3ccccc3c(=O)c2c1 (stereo unspecified),17%,?,-4%,?,4.8µM*,.
O=C(c1cc(-c2cccs2)on1)N1CCN(c2ccccc2)CC1,-2%,0%,2%,7%,17µM*,3%
Cc1ccc(NC(=O)CN(C)C(=O)c2cc(-c3ccco3)nc3ccccc23)cc1,-4%,-4%,1%,13µM*,24µM*,.
CC(C)C(=O)Nc1ccc(NC(=O)c2ccccc2Cl)nc1,?,16µM*,3.2µM*,?,21µM*,.
CC(C)CC(=O)Nc1ccc(-c2nnn(CC(=O)NCc3ccco3)n2)cc1,?,?,?,?,11µM*,?
